Assay outcomes as filed in PubChem BioAssay.
GLP1R cytotox = qHTS of GLP-1 Receptor Inverse Agonists: Cytotox Screen. HEK293 cAMP-luciferase reporter cells, luminescence, 24 h. Potency, µM (series often up to 38.3 µM), without a hit: at the highest dose activity change, negative = inhibition, actives largely listed as inhibitors. 410,000 compounds, 0.13% hits. AID 624418, 2012;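 note: loss of luciferase light is scored as toxicity; % is set by controls: 0 for no effect and ±100 for the full control effect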
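A 23 nL compound transfer followed 12 hours of cell culture at 37 deg C; exposure then lasted 24 hr. Luciferase assay detection reagent was dispensed and plates read for luminescence after a 12 min room-temperature wait.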
GLP1R ag = qHTS of GLP-1 Receptor Agonists. Glucagon-like peptide 1 receptor (Homo sapiens), P43220. HEK293 GLP-1R CRE-luciferase, luminescence, 4-6 h; cells express a hypersensitive GLP-1R form. Potency, µM (doses to about 45.6 µM), without a hit: at the highest dose activation, most hits filed as activators. 380,000 compounds, 0.007% hits; note: % of control where 0% means no effect
Target sequence (P43220 whole entry, looked up): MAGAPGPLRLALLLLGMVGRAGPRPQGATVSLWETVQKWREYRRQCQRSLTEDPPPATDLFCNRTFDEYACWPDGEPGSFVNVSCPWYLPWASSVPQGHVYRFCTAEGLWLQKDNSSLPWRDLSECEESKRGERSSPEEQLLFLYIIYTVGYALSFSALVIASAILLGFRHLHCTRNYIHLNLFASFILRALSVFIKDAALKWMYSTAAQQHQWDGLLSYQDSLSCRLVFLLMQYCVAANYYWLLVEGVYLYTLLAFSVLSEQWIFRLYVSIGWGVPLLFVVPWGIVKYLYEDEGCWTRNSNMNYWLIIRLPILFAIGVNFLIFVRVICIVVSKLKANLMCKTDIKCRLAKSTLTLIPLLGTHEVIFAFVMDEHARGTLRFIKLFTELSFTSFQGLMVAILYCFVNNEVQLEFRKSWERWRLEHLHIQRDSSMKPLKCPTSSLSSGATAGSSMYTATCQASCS
BRCA1 expr up = qHTS Assay to Identify Small Molecule Activators of BRCA1 Expression; MCF7-BRCA1-FFLuc reporter, luminescence, 48 h; response scale: scaled: vehicle 0%, 10 µM genistein 100%; Potency, µM (series often up to 46.1 µM), for the others: at the top dose activation, most hits filed as activators; 380,000 compounds, 1.1% hits; AID 624202, 2012; note: nearly all actives have a fitted effect of over 80% in size
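Luminescence from a BRCA1-driven firefly luciferase in MCF7 cells was the read-out, taken 15 min after substrate addition following 48 h compound exposure at 37 °C. Data were normalized to a 10 microM genistein control and DMSO vehicle.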
GLP-1R inv ag = qHTS of GLP-1 Receptor Inverse Agonists (Inhibition Mode); Glucagon-like peptide 1 receptor (Homo sapiens), P43220; HEK293 GLP-1R CRE-luciferase, luminescence, 24 h; GLP-1R form is constitutively active; Potency, µM (highest dose often 38.3 µM), for the others: at the highest dose activity change, negative = inhibition, most hits filed as inhibitors; 410,000 compounds, 1.6% hits; AID 624417, 2012; note: % is set by controls: 0 for no effect and ±100 for the full control effect; nearly all actives have a fitted effect of over 55% in size
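Inverse agonism was detected as reduced cAMP-driven luciferase luminescence after 24 h compound treatment. The cells were HEK293 clones expressing constitutively active human GLP-1R with the reporter. Reporter-only and GPR119 cell lines served as counterscreen controls.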
Active calls of the source: *; u = inconclusive; x = no result shown. In the library only some 2.6% were active in any assay of this set; here they are far more common. Calls come from the whole dose curve; as a rule, active = well fitted curve in the direction sought with a large enough effect; inconclusive = small, poorly fitted or top-dose-only effect, or another doubt; inactive = no such curve, though single readings can be large; an effect the other way counts as inactive or inconclusive. Potency is the fitted concentration of half-maximal effect.

SMILES	GLP1R cytotox	GLP1R ag	BRCA1 expr up	GLP-1R inv ag
Cc1cc(NC(=O)COC(=O)c2cccc(OCc3ccccc3)c2)no1	14%	-7%	60%	-5%
Cc1ccc(C)c(S(=O)(=O)/N=C2\C=C(NS(=O)(=O)c3ccccc3)C(=O)c3ccccc32)c1	-26%	-2%	-50%	6%
COc1ccc(C(NC(C)=O)c2ccc3cccnc3c2O)c(OC)c1 (centres undefined)	u	0%	-86%	3.5µM*
O=C(NNC(=O)c1ccccc1Cl)c1ccc2c(c1)OCCO2	-3%	6%	7.1µM*	-2%
COc1ccc(NC(=O)c2sccc2-n2cccc2)cc1	13%	-5%	-19%	u
CCCCCNC(=O)c1cccc(S(=O)(=O)N2CC3(C)CC2CC(C)(C)C3)c1 (centres undefined)	-10%	2%	-55%	6.3µM*
O=C(NNCS(=O)(=O)O)c1ccncc1	x	-4%	x	x
CCCCSc1n[nH]c(=S)c2nc[nH]c12	u	3%	39%	-18%
Cn1cc(/C=C/c2ccnc3ccccc23)c2ccccc21	x	x	0%	x
Cc1ccc(NC(CNS(=O)(=O)c2ccc(Cl)cc2)c2ccccc2)cc1 (centres undefined)	6%	-26%	-65%	u
COc1ccc2[nH]c(=O)c(-c3noc(-c4ccccc4)n3)cc2c1	56%	7%	5.6µM*	59%
Cc1ccc(Nc2ncnc3c2cnn3-c2ccccc2)c(C)c1	-6%	22%	48%	u
Cc1ccc(NC(=O)Cn2c(=O)n(-c3ccccc3)c(=O)c3ccc(C(=O)NCc4ccc5c(c4)OCO5)cc32)cc1	-1%	0%	2%	3%
CCc1ccc(-c2cc(C)no2)cc1S(=O)(=O)N1CCN(c2cccc(C)c2C)CC1	-10%	2%	-26%	7.9µM*
CCOc1ccc(NC(=S)NC(=O)C2CCCC2)cc1	0%	12%	68%	10µM*
Cc1ccc2c(CC(=O)Nc3ccc(S(=O)(=O)N4CCCC(C)C4)cc3)coc2c1 (centres undefined)	-19%	x	x	10µM*
O=C(Nc1nccs1)c1ccc(NC(=O)c2ccco2)cc1	-17%	4%	5µM*	5%
CSCCNC(=O)c1ccc(C(C)(C)C)cc1	-6%	0%	7.1µM*	u
O=C(OC(C(=O)N1CCOCC1)c1ccccc1)c1c2c(nc3ccccc13)CCCC2 (centres undefined)	x	x	-7%	x
COc1ccc2nc3c(cc2c1)c(NC(=O)c1cccs1)nn3CC(C)C	156%	-22%	-6%	8.9µM*
C=C1C=C(C)n2ncc(C(=O)Nc3cccc(C(=O)Nc4cccc(C(F)(F)F)c4)c3)c2N1	x	x	10%	x
COc1ccc(S(=O)(=O)N(C(=O)c2ccncc2)c2ccc3oc(C)c(C(C)=O)c3c2)cc1	-25%	x	x	3.2µM*
